# Inconclusive results are not listed. Where a call stands in place of a potency, no number is given. Active and inactive are the calls of the source. Calls come from the whole dose curve; as a rule, active = well fitted inhibition curve with a large enough effect; inconclusive = small, poorly fitted or top-dose-only effect; inactive = no such curve, though single readings can be large or run the other way.
# Experiment: NS1 protein of Zika virus - qHTS assay to identify small molecule inhibitors in human HEK 293 cells (AID 1347053); note: nearly all actives have a fitted effect of over 55% in size
# Conditions: HEK293 ZIKV MR766 infection, NS1 TR-FRET, 24 h; series mostly up to 46.1 µM
# In short: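 Following 20 h seeding, HEK 293 cells took compound, then 1 h later ZIKV MR766 (MOI = 0.5). Incubation ran 24 h at 37 C before TR-FRET detection of NS1; a drop in signal indicates inhibition.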
row,Compound,Potency
1,CN(C)CC/C=C1\c2ccccc2Sc2ccc(Cl)cc21,inactive
2,CCCCC1=NC2(CCCC2)C(=O)N1Cc1ccc(-c2ccccc2-c2nn[nH]n2)cc1,inactive
3,Cc1cc(N)c2cc(NC(=O)Nc3ccc4nc(C)cc(N)c4c3)ccc2n1,inactive
4,CN1CCN(CCCN2c3ccccc3Sc3ccc(S(=O)(=O)N(C)C)cc32)CC1,inactive
5,CCCCCCCCCCCCCCCCOP(=O)([O-])OCC[N+](C)(C)C,inactive
6,C[C@@H]1C[C@H]2[C@@H]3CCC4=CC(=O)C=C[C@]4(C)[C@@]3(F)[C@@H](O)C[C@]2(C)[C@H]1C(=O)CO,inactive
7,NC(=O)C(=O)N/N=C/c1ccc([N+](=O)[O-])o1,inactive
8,C#C[C@]1(O)CC[C@H]2[C@@H]3CCc4cc(OC5CCCC5)ccc4[C@H]3CC[C@@]21C,inactive
9,Cc1ccnc(NS(=O)(=O)c2ccc(N)cc2)n1,inactive
10,O=C(Nc1ccc(Cl)c(Cl)c1)C1CC1,inactive
11,Cc1c(F)c(N2CCNC(C)C2)cc2c1c(=O)c(C(=O)O)cn2C1CC1 (configuration not stated),inactive
12,O=C1OC(c2ccc(O)cc2)(c2ccc(O)cc2)c2ccccc21,inactive
13,COc1ccc(OC)c(C(O)CNC(=O)CN)c1 (configuration not stated),inactive
14,O=C1[C@H]2CCCC[C@H]2C(=O)N1CCCCN1CCN(c2nsc3ccccc23)CC1,inactive
15,Cc1cc(=O)n(-c2ccccc2)n1C,inactive
16,CO/N=C1\CN(c2nc3c(cc2F)c(=O)c(C(=O)O)cn3C2CC2)CC1CN (configuration not stated),inactive
17,CC1(C)O[C@@H]2[C@@H](CO[C@@]3(COS(N)(=O)=O)OC(C)(C)O[C@@H]23)O1,inactive

# Source: PubChem BioAssay (NCATS)
